What is called inhibition is the relative decrease from the control value, in per cent.

From PubChem BioAssay AID651690 (Sanford-Burnham Center for Chemical Genomics, 2012) come the findings set out here.

Molecules are shown by their SMILES. This is one part of the list. Unmarked numbers belong to inactive results. Activity calls are given as the source filed them. No stated cut-off is given here; in the data, active means inhibition mostly above about 32% (no sharp cut-off); inactive means mostly below about 29%.

In this experiment the target is Sentrin-specific protease 1 (Homo sapiens) (UniProt Q9P0U3). As to the kind of experiment: SENP1 SUMO protease blockers by rate readout – biochemical, kinetic FRET, single concentration, confirmation (AID 651690).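 Further: 0% = DMSO with enzyme and 100% = no enzyme substrate only.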 To be noted: recombinant SENP1, CyPet-SUMO1-YPet FRET kinetic cleavage; at 10 µM; stronger effect = higher value.
Sequence of Sentrin-specific protease 1 (Homo sapiens) (Q9P0U3 419-644 limits assumed): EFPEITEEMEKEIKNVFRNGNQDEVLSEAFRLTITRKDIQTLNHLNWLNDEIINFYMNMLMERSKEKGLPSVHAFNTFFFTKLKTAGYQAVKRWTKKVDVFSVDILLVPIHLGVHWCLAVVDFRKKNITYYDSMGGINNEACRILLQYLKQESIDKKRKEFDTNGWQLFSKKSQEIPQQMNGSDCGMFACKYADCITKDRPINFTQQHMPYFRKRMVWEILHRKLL
Consider `Cc1ccc2c(c1)nnc1nnc(SCC(=O)O)n12`, for which the inhibition is 46.3% (active). Under `COc1cc(/C=C2\CCCc3c2nc2ccccc2c3C(=O)O)cc(Cl)c1O` stands 63.6% (active).

For the compound `Cc1cc(C(=O)N/N=C/c2ccc(N3CCOCC3)cc2)c(C)o1`, the inhibition is 17.6%. Under `Fc1cccc(Cc2c(-c3cccc(Cl)c3)nc3ccc(Br)cn23)c1` stands 3.67%; under `COc1ccc(N2C(=O)C3C(C2=O)C(C(=O)c2ccccc2)N2CCCC32)cc1` (stereo unspecified), 23.7%.

On to `CCOC(=O)C1CCN(c2ncnc3c2c(-c2ccccc2)cn3-c2ccc(C)cc2)CC1`, for which the inhibition was 10.2%.

On to `O=C(NC(=O)c1ccccc1)Nc1ccccc1O`, for which the inhibition was -0.175%.

Consider `c1coc(-c2nc3nc4ccccc4n3nc2-c2ccco2)c1`, for which the inhibition is 13.5%. With `O=C1C=C(c2cccc(Cl)c2O)C[C@@H](c2ccc(F)cc2)C1`, the inhibition was 74.6% (active). Under `N/C(=N\OC(=O)N1c2ccccc2Sc2ccccc21)c1ccc(Br)cc1` stands 0.1%. With `Cc1cccc(C)c1Nc1c(-c2ccccc2O)nc2ncccn12` the figure was 8.55%; with `Cn1c(-c2sc3cc(C(F)(F)F)cnc3c2-c2ccccc2)n[nH]c1=S`, 11.8%. With `O=C1/C(=C/c2coc3ccc(O)cc3c2=O)SC(=S)N1c1ccccc1` the figure was -0.025%.

As for `COc1ccc(OC)c(C2C3=C(N=c4s/c(=C\c5cccc(O)c5)c(=O)n42)c2ccccc2CC3)c1` (stereo unspecified), the inhibition is 19.3%. With `O=C1CC[C@@H]2CC3(C[C@@H]4CCN1[C@H]24)Nc1cc([N+](=O)[O-])ccc1NC3=NC1CCCCC1` (stereo partly specified) the figure was 2.83%.

As for `CCCCCn1nnnc1-c1nc2cc3ccccc3cc2[nH]c1=O`, the inhibition was 56.7% (active). Under `Cc1ccc(C(=O)N/N=C\c2cc(Br)c(Br)o2)cn1` stands 14.5%; under `CCN(CC)S(=O)(=O)c1cc([N+](=O)[O-])ccc1N=Nc1c(O)n(C)c2ccccc12`, -1.62%; under `CC(=O)c1cccc(-c2cnc3c(NC=O)cc(-c4ccc(N(C)C)cc4)cn23)c1`, 48.5% (active). With `O=C(CCN1C(=O)/C(=C/c2cccs2)SC1=S)NNC(=O)c1cccc(O)c1` the figure was 44.5% (active); with `O=[N+]([O-])c1ccc(N=NNc2ccc([N+](=O)[O-])cc2)cc1`, 11.6%.
